High-throughput results: PubChem BioAssay, several laboratories
Sampled rows, rich in hits. Any-hit rate of the full collection: about 2.2%.
LGR2 antag: inhibitors of bursicon-induced LGR2 CRE-luciferase signal, primary screen, cell-based, HEK293, CRE-luciferase reporter, bursicon stimulation. bursicon-stimulated, 4 h. AID 720647, 2013. Drosophila bursicon receptor LGR2 (rickets). inhibition, % at 9.99 µM. actives 0.35% (n = 380,000);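 active = drop in luminescence signal, shown as inhibition above about 50% in the replicate tests, limit read from the data, passing the limit was not always enough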;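 note: agonist challenge used bursicon conditioned medium at about half maximal strength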
TWEAK Fn14 block: inhibitors of TWEAK-Fn14 signaling, primary screen, luciferase reporter cells, uHTS | inhibition, % at 10 µM | TWEAK-stimulated Fn14 reporter cells, luciferase luminescence, 8 h | actives 2% (n = 360,000) | AID 1159606, 2016; in the data active = inhibition above about 50%
TROY NFkB inh: inhibitors of TROY-driven NF-kB signaling, primary screen, Q293 LMP1-TROYcd cells, NF-kB luciferase, uHTS; Q293 LMP1-TROYcd NF-kB luciferase reporter, 4 h; inhibition, % at 10 µM; actives 0.98% (n = 360,000); AID 1347056, 2019;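 active = compounds whose plate-normalised and pattern-corrected inhibition of the luciferase reporter signal at the single screening dose is 50% or more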
HSP90 inh: HSP90 inhibitors, primary screen, cell lysate, luminescence | Heat shock protein HSP 90 (rabbit reticulocyte lysate; luciferase refolding) | Rabbit reticulocyte lysate, luciferase refolding luminescence, 3 h | inhibition, % at 5.6 µM | actives 0.91% (n = 290,000);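 active = inhibition above the screen-wide mean plus 3 SD, computed separately per campaign, cut at about 16% in these data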;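 note: 0% = DMSO wells and 100% = 60 µM geldanamycin wells; inhibitors lower the luminescence because luciferase stays unfolded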
* = called active by the depositor; ? = inconclusive; . = no result given.

SMILES | LGR2 antag | TWEAK Fn14 block | TROY NFkB inh | HSP90 inh
O=C(NCCCCc1ccccc1)c1cccc(NC(=O)C2CCCCC2)c1 | 9.5 | -30.4 | 6.4 | .
N/C(=N\OC(=O)c1ccc(Cl)cc1)c1[nH]ncc1Br | 60.5* | 64.8* | 18.3 | 3.7
COc1ccc(NC(=O)Nc2ccc3c(c2)C(=O)N([C@@H](C)CO)C[C@@H](C)[C@@H](CN(C)Cc2ccc(Cl)c(Cl)c2)OCCCC[C@@H](C)O3)cc1 | 13.6 | . | . | .
CC(C)NC(=O)N(C)C[C@@H]1Oc2ncc(C#Cc3ccccc3F)cc2C(=O)N([C@@H](C)CO)C[C@@H]1C | -19.2 | . | . | .
O=C(Nc1cccc2ccccc12)NC1Cc2ccccc2C1 | -22.0 | 89.2* | 56.8* | -7.8
O=C(O)c1ccc(N=Nc2c(O)[nH]c3ccccc23)cc1 | 30.9 | 89.7* | 28.4 | 41.2*
CCCCNc1c(-c2ccc(OC)c(Sc3ccc(OC)cc3)c2)nc2ccccn12 | -15.1 | 57.2* | 6.8 | .
COC(=O)c1ccc(=O)n(Cc2ccco2)c1 | . | -15.1 | 12.6 | -0.1
CC(=O)N(C)C[C@@H]1Oc2ncc(C#Cc3ccccc3F)cc2C(=O)N([C@@H](C)CO)C[C@@H]1C | 15.7 | . | . | .
CCOc1cc(CNc2ccc3c(c2)OCCO3)cc(Br)c1OCC | . | 80.7* | 77.3* | 16.3*
COc1ccc2sc(-c3ccc(S(C)(=O)=O)cc3)c(C#CCO)c2c1 | 56.6* | 77.2* | 46.3 | .
O=C(c1ccc(S(=O)(=O)Cc2ccccc2F)c([N+](=O)[O-])c1)N1CCCCCC1 | 31.6 | 36.8 | 28.1 | -3.3
CC(C)CC#Cc1ccc2c(c1)O[C@@H](CN(C)C(=O)Cc1ccccc1)[C@H](C)CN([C@@H](C)CO)S2(=O)=O | -17.7 | . | . | .
Cc1cccc(NC(=O)CNC(=O)Cn2ncc(Cl)c(Cl)c2=O)c1C | . | 100.3* | 10.3 | .
COC(=O)c1ccc(-c2nc(-c3cccs3)no2)cc1 | 83.7* | 92.1* | 64.2* | 5.1
CN(C)CCCN=Cc1c(-c2ccccc2)[nH]n(-c2nc3ccccc3s2)c1=O | . | 62.4* | 10.5 | 1.6
Cc1cc(C)nc(Nc2nc(C(N)Cc3ccc(C(F)(F)F)cc3)cs2)n1 (stereo not given) | 3.8 | -110.4 | -4.3 | .
COc1cc(/C=N/Nc2nc(-c3ccc(S(=O)(=O)N(C)C)cc3)cs2)ccc1O | -7.9 | 81.3* | 11.7 | 7.5
Cc1cc(C(=O)N2CCc3ccccc32)n(-c2ccccc2)n1 | -2.9 | 5.4 | 12.5 | 3.8
CCCCCCCCCn1c2c(c(=N)c3c1CCC3)CCCC2 | . | 56.7* | 50.7* | 1.5
O=C(N/N=C/c1c[nH]c2ccccc12)c1cc(-c2ccc(-c3ccccc3)cc2)n[nH]1 | . | 66.8* | 8.5 | 13.5
Cc1cc(-c2csc(Nc3ccccn3)n2)ccc1F | -42.7 | 50.8* | -10.0 | 4.8
C[C@H](CO)N1C[C@H](C)[C@@H](CN(C)Cc2cncnc2)Oc2cc(C3=CCCC3)ccc2S1(=O)=O | -1.7 | . | . | .
Nc1c(S(=O)(=O)c2cccs2)c2nc3ccccc3nc2n1CCc1ccccc1 | . | . | . | 5.9
COCCCNc1ccn2nc(-c3ccccc3)cc2n1 | 72.1* | 71.9* | 39.5 | .
SMILES | LGR2 antag | TWEAK Fn14 block | TROY NFkB inh | HSP90 inh
COc1ccc(Cc2[nH]n3c(=O)c(Cl)c(C)nc3c2-c2ccccc2)cc1 | -30.4 | 25.9 | 69.4* | 0.0
Cc1noc(C)c1NC(=O)N(C)C[C@@H]1OCCCC[C@@H](C)Oc2ccc(NS(=O)(=O)c3c(C)noc3C)cc2C(=O)N([C@H](C)CO)C[C@H]1C | -11.5 | . | . | .
O=C(/C=C/Nc1ccc(F)cc1F)c1ccco1 | ? | 72.6* | -13.4 | 4.5
CCNc1nc(NC(C)CC)nc(Oc2ccc(=O)[nH]n2)n1 (stereo not given) | 15.0 | 86.7* | -2.2 | -6.1
CCn1cnc2sc(C(=O)Nc3ccc4c(c3)OCO4)c(C)c2c1=O | . | 57.4* | . | -0.3
O=C(/C=C/c1ccccc1)Nc1ccc(N2CCCCC2)cc1 | -37.1 | -38.5 | -37.4 | -5.4
Cc1ccc(S(=O)(=O)N(C)C[C@@H]2Oc3c(NS(=O)(=O)c4ccc(Cl)cc4)cccc3C(=O)N([C@H](C)CO)C[C@@H]2C)cc1 | -1.2 | . | . | .
Cc1ccc(NC(=O)C2C3C=CC4(O3)C2C(=O)N(CCN2CCOCC2)C4C(=O)NC2CCCCC2)cc1C (stereo not given) | 0.0 | 88.4* | -3.1 | -3.4
CCCC(=O)NC(NC(=S)Nc1ccc(N=Nc2ccccc2)cc1)C(Cl)(Cl)Cl (stereo not given) | . | 75.9* | 15.2 | 5.9
Cc1cccn2c(=O)c3cc(C(=O)NCCc4ccccc4)c(=N)n(Cc4ccco4)c3nc12 | 18.9 | 101.1* | 33.4 | -2.0
C[C@H]1CN([C@@H](C)CO)C(=O)c2cccc(NC(=O)C3CCCCC3)c2O[C@H]1CN(C)CC1CCCCC1 | 11.5 | . | . | .
O=C(CCN1C(=O)/C(=C/c2ccccc2Cl)SC1=S)N1CCCC1 | 28.7 | 36.9 | -26.7 | -0.5
O=C(Cc1cccnc1)N1CC(=O)N2[C@H](CO)[C@@H](c3ccc(C4=CCCC4)cc3)[C@H]2C1 | 5.1 | . | . | .
COc1ccccc1NC(=O)N1C[C@@H]2[C@H](c3ccccc31)[C@@H](CO)N2C(=O)c1ccccc1 | -14.3 | . | . | .
CCC(=O)N1CC(=O)N2[C@H](CO)[C@@H](c3ccc(C#CC4CCCCC4)cc3)[C@H]2C1 | 13.5 | . | . | .
O=C(Cn1ncc(Cl)c(Cl)c1=O)NC1CCS(=O)(=O)C1 (stereo not given) | -7.6 | -13.2 | -8.1 | 12.9
CC1(C)CC(=O)C=C(c2ccc(-c3cnc4ccccc4c3)cc2)C1=O | 62.8* | 85.3* | 92.4* | .
COc1cccc(CN(C)C(=O)c2cc(COc3ccc4ncccc4c3)on2)c1 | 16.5 | 59.5* | 40.9 | 2.7
Cc1ccc(Cc2c(-c3ccco3)nc3c(C)cc(Br)cn23)cc1 | 5.5 | 43.8 | 2.1 | .
O=c1c2[nH]c3cccc(Cl)c3c2ncn1CC1CCCO1 (stereo not given) | -20.9 | 87.3* | 76.5* | -0.3
CN1C2=CC=CC=CC2=[N+](C)C12C=CC(=[N+]([O-])[O-])C=C2[N+](=O)[O-] (stereo not given) | 12.2 | 1.6 | 11.8 | 3.1
O=C(O)c1c(F)c(F)cc2ccccc12 | -2.3 | 106.6* | -1.8 | -0.9
Cc1nnc(NC(=O)C2CCN(C(=O)c3ccco3)CC2)s1 | -2.5 | -0.6 | -8.7 | 16.4*
CNC[C@@H]1Oc2cc(-c3cccc(C(=O)N(C)C)c3)ccc2S(=O)(=O)N([C@H](C)CO)C[C@H]1C | -2.4 | . | . | .
O=C1c2cc([N+](=O)[O-])cc3cc([N+](=O)[O-])cc(c23)C(=O)N1c1ccccn1 | 28.1 | 63.9* | -28.3 | -4.7
CN(C(=O)CSc1n[nH]c(N)n1)C1CCCCC1 | -0.1 | 0.9 | 13.2 | .
CCc1nc2c(c(=O)[nH]1)C1(CCCC1)Cc1ccccc1-2 | . | 17.5 | 0.4 | 3.5
